Compound activity: PubChem BioAssay, The Scripps Research Institute Molecular Screening Center
GPR151 ag: human GPR151 activation | Q8TDV0 | PathHunter beta-arrestin GPR151 cells, luminescence | activation, % at 11.2 µM | 650,000 compounds, 1% hits | AID 1508602; in the data active = activation above about 4.9%;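 note: 0% = median of compound wells and 100% = cells with positive control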
FBW7 act: activators of human E3 ligase FBW7; normalized activity (activation), % at 26.1 µM; Q969H0; AID 1259310; AlphaScreen FBW7–phospho-cyclin E peptide binding, activator screen; 650,000 compounds, 0.13% hits; in the data active = normalized activity above about 1.9%;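 note: purified mutant Fbw7 with reduced substrate affinity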
MITF primary: human MITF inhibition, primary screen; O75030; AID 1259374; inhibition, % at 2.6 µM; 650,000 compounds, 0.91% hits; AlphaScreen MITF homodimerization, bead proximity signal; in the data active = inhibition above about 50%;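 note: 0% = vehicle wells with protein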
Target sequence (O75030 whole entry, looked up): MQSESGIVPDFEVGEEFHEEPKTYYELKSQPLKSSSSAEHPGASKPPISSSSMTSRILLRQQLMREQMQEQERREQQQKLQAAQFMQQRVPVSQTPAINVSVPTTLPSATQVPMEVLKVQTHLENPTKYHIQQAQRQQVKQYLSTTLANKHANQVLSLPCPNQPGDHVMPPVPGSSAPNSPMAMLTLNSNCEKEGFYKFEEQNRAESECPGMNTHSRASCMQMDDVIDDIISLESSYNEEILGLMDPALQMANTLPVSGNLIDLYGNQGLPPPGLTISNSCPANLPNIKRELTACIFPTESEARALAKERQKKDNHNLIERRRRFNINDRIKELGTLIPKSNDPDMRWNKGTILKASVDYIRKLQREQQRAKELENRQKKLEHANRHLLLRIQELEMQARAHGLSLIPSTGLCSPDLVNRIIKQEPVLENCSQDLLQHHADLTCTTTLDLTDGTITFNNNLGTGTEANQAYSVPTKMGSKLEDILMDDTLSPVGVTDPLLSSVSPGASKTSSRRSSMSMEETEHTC
TEAD-YAP block: TEAD-YAP interaction inhibition; HEK-TIYL cells, TEAD-Gal4/YAP UAS-luciferase luminescence; 640,000 compounds, 1.4% hits; inhibition, % at 9.12 µM; in the data active = inhibition above about 32%;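 note: 0% = median of test compound wells and 100% = reference inhibitor wells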
MITF inh conf: human MITF inhibition, confirmation; inhibition, % at 2.6 µM; AID 1259372; shares compounds with MITF primary; AlphaScreen MITF homodimerization, biotin/His-MITF beads; 4,700 compounds, 16% hits;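 active = inhibition above a cutoff derived from the DMSO control wells, cut at about 28% in these data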;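 note: 0% = MITF dimer wells with DMSO only; inhibitors lower the bead chemiluminescence by keeping MITF from dimerizing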
AlphaScreen DR: counter-screen: compounds optically interfering with AlphaScreen; IC50, µM; AlphaScreen optical interference counterscreen, cell-free; shares compounds with MITF primary; 480 compounds, 6% hits; call rule not given here
AS interf ctr: AlphaScreen optical interference, counter-screen; shares compounds with MITF primary; LysRS AlphaScreen counterscreen, signal interference, triplicate; inhibition, % at 2.6 µM; 4,700 compounds, 7.6% hits;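 active = inhibition above a cutoff derived from the DMSO control wells, cut at about 30% in these data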
Numbers without * were called inactive; . = not tested or not shown. Sampled rows, rich in hits. Any-hit rate of the full collection: about 3.4%.

SMILES | GPR151 ag | FBW7 act | MITF primary | TEAD-YAP block | MITF inh conf | AS interf ctr | others
CC(C)c1cccc(C(C)C)c1NC(=O)CNCCO | 0 | 0 | 53* | -1 | 4 | 4
CCOC(=O)COc1ccc(S(=O)(=O)Nc2ccc(Br)cc2)cc1 | 3 | 0 | -2 | 4 | . | .
CCNc1nc(NCC)n2c(SCC(=O)c3ccc(OC)cc3)nnc2n1 | 1 | 0 | -6 | -2 | . | .
COc1cccc(CN2CCC(CNc3ccc(-c4ccncc4)cc3)C2)c1 (stereo not drawn) | -2 | 0 | 63* | -6 | 61* | 12 | AlphaScreen DR=>6.5
CSc1ccc(CCNC(=O)CCc2nnc3ccc(N4CCN(C)CC4)nn23)cc1 | 0 | 0 | -2 | 1 | . | .
O=C(Nc1ccc(N2CCOCC2)cc1)c1ccc2nc(-c3cccs3)sc2c1 | 1 | 0 | 55* | 1 | 57* | 5 | AlphaScreen DR=>7.8
Fc1ccccc1CN1CCN(Cc2ccccc2C(F)(F)F)CC1 | 0 | 0 | 65* | 9 | -14 | -2
Cc1cc(=O)n(CC(=O)NCc2csc(-c3ccccc3)n2)cn1 | 4 | 0 | -4 | -7 | . | .
COc1ccccc1OCC(=O)O/N=C(\N)c1cccc(C)c1 | -1 | 0 | -7 | -61 | . | .
N#C/C(=C/Nc1ccccc1F)c1nc(-c2ccc([N+](=O)[O-])cc2)cs1 | 2 | 0 | 68* | -1 | 0 | 3
CCOc1ccc(OCCCCN2CCN(C)CC2)cc1 | 2 | 0 | 86* | -7 | 7 | 7
Cc1ccc(CN2CCN(CC3CC4C=CC3C4)CC2)cc1 (stereo not drawn) | 0 | 0 | 74* | 5 | -6 | -2
CCOc1ccc2nc(N3CCN(C(=O)C(C)C)CC3)sc2c1 | 1 | 0 | 13 | -11 | . | .
Cc1c(C(=O)Nc2ccccc2C(F)(F)F)sc2ncn(CC(=O)N3CCCCC3)c(=O)c12 | 1 | 0 | 7 | 3 | . | .
Cc1ccnc(NC(=O)CSC2=NC(=O)C(c3ccccc3)C(=O)N2)c1 (stereo not drawn) | 1 | 0 | 93* | 3 | 2 | 9
COc1cc(CN2CCN(CC3CC4C=CC3C4)CC2)cc(OC)c1OC (stereo not drawn) | 0 | 0 | 56* | 11 | -3 | 0
Cc1ccc(C)c(Cn2c(NCCNC(=O)C3CCC3)nc3c2c(=O)n(C)c(=O)n3C)c1 | 0 | 0 | 73* | 8 | 4 | 13
COc1ccc(OC)c(CN2CCN(Cc3ccc(C(F)(F)F)cc3)CC2)c1 | 0 | 0 | 78* | -5 | 10 | 21
O=C1CC(c2ccccc2)=NO1 | -1 | 0 | 56* | -6 | 13 | 12
c1ccc(Nc2nc(Nc3ccccc3)c3ncn(-c4ccsc4)c3n2)cc1 | 1 | 0 | 11 | 7 | . | .
COc1cccc(C2CC(c3cccs3)=NN2C(=O)CSc2nnc(CNC(=O)c3ccccc3)n2-c2ccccc2)c1OC (stereo not drawn) | 0 | 1 | 70* | 3 | -11 | 0
CC(Oc1ccc(O)cc1)(P(=O)(O)O)P(=O)(O)O | 2 | 1 | 97* | . | 96* | 16 | AlphaScreen DR=>6.5
O=C(CNCCN1CCCCC1)Nc1ccc(N2CCCC2)cc1 | 0 | 0 | 83* | -6 | 15 | 61*
C1=CCC(CN2CCN(Cc3ccc4c(c3)OCO4)CC2)CC1 (stereo not drawn) | 0 | 1 | 66* | -2 | 7 | 19
Cc1ccc(-n2c(C)cc(/C=C3\SC(=Nc4ccccc4)N(C4CCCCC4)C3=O)c2C)cc1 | 2 | 0 | 4 | -3 | . | .
SMILES | GPR151 ag | FBW7 act | MITF primary | TEAD-YAP block | MITF inh conf | AS interf ctr | others
O=C(CNCCN1CCCCC1)Nc1ccc(N2CCCCC2)cc1 | 0 | 0 | 94* | -8 | 17 | 21
Oc1ccc(CCNc2cc(-c3ccc(N4CCOCC4)nc3)ncn2)cc1 | -2 | 0 | 17 | -1 | . | .
O=[N+]([O-])c1ccc(O)c2ncccc12 | 0 | 0 | 73* | 6 | 83* | 101*
O=c1[nH]c2ccccc2nc1Cc1ccccc1Br | 1 | 0 | -3 | -10 | . | .
COc1ccc(Cn2c(SCC(=O)Nc3cc(C)[nH]n3)nc3ccsc3c2=O)cc1 | 1 | 0 | -7 | -10 | . | .
Cc1ccc2nc(-c3cc4ccccc4oc3=O)cn2c1 | -5 | 0 | -2 | -36 | . | .
NC(=O)c1cccc(-c2cnn3c(N4CCN(C(=O)c5ccco5)CC4)ccnc23)c1 | 0 | 1 | 14 | 6 | . | .
CC(=O)CC(=O)N1CCc2ccccc21 | 0 | 1 | 0 | 9 | . | .
COc1cccc(CN2CCN(Cc3ccc(Cl)cc3)CC2)c1OC | 1 | 0 | 70* | -10 | 2 | 8
O=C(CN1CCSCC1)N/N=C/c1cccc(C(F)(F)F)c1 | -1 | 1 | 56* | -2 | 8 | 6
O=C(O)/C=C/c1ccc2ccccc2n1 | 0 | 0 | -11 | -12 | . | .
Cc1n[nH]c(C)c1CCC(=O)N1CCC[C@@H]2CN(Cc3ccc(F)cc3)CC[C@H]21 | 3 | 0 | 2 | -4 | . | .
CCOC(=O)c1sc(NC(=O)Cn2c3ccccc3c(=O)c3cc(C)ccc32)nc1C | 2 | 0 | -5 | 0 | . | .
O=C(c1cccnc1)N1CCN(Cc2ccccc2[N+](=O)[O-])CC1 | -1 | 0 | 82* | 5 | -2 | -3
CCOC(=O)c1ccc2c(c1)[C@@H]1C=CC[C@@H]1[C@H](C(=O)OCC)N2 | 0 | 0 | 10 | -2 | . | .
CCOCc1ccc(O)c2ncccc12 | 0 | -2 | 98* | 88* | 82* | 101*
Cc1ccc(C(C)(C)C)c(OCCN2CCN(C)CC2)c1 | 0 | 0 | 77* | -11 | 13 | 15
CCOC(=O)NC(Nc1sc2c(c1C(=O)OC)CCCC2)(C(=O)OCC)C(F)(F)F (stereo not drawn) | 2 | 0 | 11 | -4 | . | .
COCCNc1c(-c2ccc(Br)cc2)nc2cnccn12 | -1 | 0 | -6 | -24 | . | .
O=C(CC1S/C(=N/N=C2\CSC(=O)N2)NC1=O)Nc1ccc(F)cc1 (stereo not drawn) | 1 | 0 | 61* | 0 | 49* | 99*
Cc1c(NC(=O)CCN2C(=O)C3C4CCC(C4)C3C2=O)ccc(Br)c1Cl (stereo not drawn) | -1 | 0 | 68* | -19 | 10 | -3
Cc1ccccc1NC(=O)c1ccccc1N(Cc1ccccc1)S(C)(=O)=O | -1 | 0 | 55* | 7 | -2 | 6
O=C(NCCc1ccc(O)cc1)c1ccnc(-c2cccs2)c1 | 1 | 0 | 51* | 7 | 51* | 0 | AlphaScreen DR=>6.8
Fc1ccc(C2=CC(c3ccc(Cl)cc3)n3nnnc3N2)cc1 (stereo not drawn) | 1 | 0 | -6 | -31 | . | .
COC(=O)COc1cccc2c(=O)n(CC(=O)Nc3ccc4c(c3)OCCO4)ccc12 | 0 | 0 | 6 | 2 | . | .
COc1cc(CN2CCN(Cc3ccccc3C)CC2)c([N+](=O)[O-])cc1OC | 2 | 0 | 75* | -3 | 6 | 17
CCN1CCc2c(sc(NC(=S)NC(=O)/C=C/c3ccco3)c2C(N)=O)C1 | 1 | 0 | 78* | -14 | 79* | 3 | AlphaScreen DR=>6.5
